Rows were chosen to be rich in hits. Some 2.3% of all compounds tested hit in one or more screens of this group.
M1 ag parental = M1 agonist counterscreen hit in parental CHO-K1 cells | Fluo-8 calcium fluorescence; scaled to maximal ATP response, vehicle zero | activation, % at 3 µM | 360,000 tested, 0.48% active | AID 602248; in the data active = activation above about 15%;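 also: untransfected CHO-K1 host cells lacking M1 receptor as counterscreen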
M1 PAM = positive allosteric modulators of human M1 muscarinic receptor. P11229. CHO-K1 hM1, Fluo-8 calcium fluorescence, ACh EC20; 0% = ACh EC20, 100% = maximal ACh. activation, % at 3 µM. 360,000 tested, 0.088% active; in the data active = activation above about 19%, passing the limit was not always enough
Target sequence (P11229 whole entry, looked up): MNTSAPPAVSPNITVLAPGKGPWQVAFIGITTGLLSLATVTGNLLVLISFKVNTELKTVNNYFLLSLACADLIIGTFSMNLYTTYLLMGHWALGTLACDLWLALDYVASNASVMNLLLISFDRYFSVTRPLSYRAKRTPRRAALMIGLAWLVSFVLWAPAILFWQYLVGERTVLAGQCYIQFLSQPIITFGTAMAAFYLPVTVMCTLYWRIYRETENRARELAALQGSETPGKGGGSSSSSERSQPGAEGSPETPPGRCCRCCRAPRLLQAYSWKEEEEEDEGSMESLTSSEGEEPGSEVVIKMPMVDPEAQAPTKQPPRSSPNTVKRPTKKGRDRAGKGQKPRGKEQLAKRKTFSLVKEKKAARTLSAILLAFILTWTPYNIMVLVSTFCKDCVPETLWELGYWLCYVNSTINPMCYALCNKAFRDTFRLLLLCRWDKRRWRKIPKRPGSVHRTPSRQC
CHRM1 antagonist = antagonists of human M1 muscarinic receptor; CHO-K1 hM1, Fluo-8 calcium fluorescence, ACh EC80 antagonist; P11229; 360,000 tested, 1.3% active; inhibition, % at 3 µM;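 active = percent inhibition above its own plate's cutoff, namely the mean of that plate's compound wells plus 3 SD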;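 also: peak over basal fluorescence ratio during 140 s after agonist addition; 0% = ACh EC80 plus DMSO and 100% = DMSO alone without agonist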
CHRM1 agonist = activates human CHRM1 receptor; P11229; CHO-K1 hM1, Fluo-8 calcium fluorescence, agonist mode; 0% DMSO, 100% acetylcholine EC100; activation, % at 3 µM; 360,000 tested, 0.33% active;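 active = activation above the run's mean compound activation plus 3 SD, cut at about 16% in these data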;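 also: peak over basal fluorescence ratio within a 140 s kinetic read after compound addition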
CHO-K1 Ca antag = counter-screen for M1 antagonists: effect in parental CHO-K1 cells | ATP-induced calcium, Fluo-8 fluorescence | inhibition, % at 3 µM | 360,000 tested, 0.6% active | AID 602250;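 active = inhibition above a per-plate cutoff, the plate's mean sample inhibition plus 3 SD, cut at about 24% in these data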;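 also: 0% = DMSO plus EC80 ATP and 100% = DMSO alone without ATP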
CHO-K1 Ca PAM = counter-screen for M1 PAMs: effect in parental CHO-K1 cells | ATP EC20, Fluo-8 calcium fluorescence; 0% at ATP EC20, 100% at ATP max | activation, % at 3 µM | 360,000 tested, 0.02% active;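 active = activation above the run cutoff, the mean activation of all test compounds plus 3 SD, cut at about 40% in these data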;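 also: peak over basal fluorescence ratio in a 140 s read after ATP addition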
Active calls of the source: *.

SMILES | M1 ag parental | M1 PAM | CHRM1 antagonist | CHRM1 agonist | CHO-K1 Ca antag | CHO-K1 Ca PAM
Oc1ccc(C2=CSC3=NCCN23)cc1O | 1 | 3 | -4 | -9 | -13 | -2
CCN(CC)CCNC(=O)C1(c2ccccc2)CCCCC1 | 1 | -23 | 40* | -8 | -12 | 12
O=C(O)c1cc([N+](=O)[O-])ccc1NCc1ccccc1 | 0 | -2 | 3 | -2 | 13 | -6
O=C(c1ccco1)N1CCN(C(=O)c2ccco2)CC1 | 1 | -6 | 11 | -1 | 0 | 11
Cc1ccc(S(=O)(=O)NN=CC2(c3ccccc3)CC2)cc1 | 0 | 6 | -20 | -3 | -5 | 42*
CCC(c1nnnn1Cc1ccc(OC)cc1)N1CCN(c2ccc(OC)cc2)CC1 (stereo not given) | 0 | 6 | -4 | -2 | 25* | -15
Cc1ccsc1/C=N/NC(=O)c1nnn(-c2nonc2N)c1C(C)C | 6 | 1 | -8 | 4 | -14 | 15
COCCCNc1ncnc2sc3c(c12)CCC(C)C3 (stereo not given) | 0 | 0 | 3 | -4 | 30* | -5
O=C(CCC1CCCN(Cc2ccc3c(c2)CCO3)C1)NCc1ccc(F)c(F)c1 (stereo not given) | 0 | -30 | 33* | -12 | 12 | -6
Cc1ccccc1OCCCN1C(=O)C(=O)c2cccc(C)c21 | 3 | 7 | -11 | 22* | -2 | 20
CCCCN1C(=O)C(CC(=O)NCCCN(C)C)CC(C(=O)N2CCOCC2)=C1C (stereo not given) | 0 | 7 | -11 | -1 | -10 | 8
O=C(Nc1ccccn1)c1ccc2c(c1)S(=O)(=O)c1ccccc1C2=O | -1 | 17 | -19 | -2 | 1 | 4
CCCc1ncc(C(O)c2cccc3ccccc23)n1C (stereo not given) | 2 | -2 | -12 | -4 | -9 | 25
CN1C(=O)C2(c3ccccc31)c1c(oc3ccccc3c1=O)C(=O)N2CCCO (stereo not given) | 1 | 2 | -6 | -3 | -6 | 18
COc1cc(Br)cc(C(=O)N2CCc3ccccc32)c1OC | -1 | 4 | -10 | -8 | -17 | 10
CCOC(=O)N1CCN(c2ccnc3cc(Cl)ccc23)CC1 | 4 | -38 | 91* | -12 | -12 | -4
CCOCc1c(C(=O)NCC(c2ccco2)N2CCCC2)oc2ccccc12 (stereo not given) | 0 | -18 | 28* | -9 | 14 | -20
CC1CCN(CCCCOc2ccc(C(C)(C)C)cc2)CC1 | 9 | -29 | 60* | -6 | 1 | -5
C=CCn1c(SCC(=O)Nc2nc(C)cs2)nnc1C(C)NC(=O)c1ccccc1Cl (stereo not given) | 1 | -9 | 47* | -3 | -4 | 18
O=C(CCN1CCC2CCC(C2)C1)c1ccccc1 (stereo not given) | 0 | 4 | -17 | -4 | 1 | -17
CCC(C)NC(=O)Cn1cnc2sc(C)c(S(=O)(=O)N3CCCCC3)c2c1=O (stereo not given) | 0 | -2 | 7 | 0 | -9 | 2
O=S(=O)(NC1=NCCCCC1)c1ccc(F)cc1 | 1 | 7 | -1 | -3 | -4 | 7
O=C(CNc1cccc(S(=O)(=O)N2CCCC2)c1)Nc1cccc(Br)c1 | 19* | -5 | 8 | 3 | 5 | -16
OC12CCCCC1C(c1ccc3c(c1)OCO3)N(Cc1cccc(F)c1)CC2 (stereo not given) | 1 | 8 | -8 | -2 | -6 | 21
Cc1ccc(CN2CCN(Cc3ccc(-n4cccn4)cc3)CC2CCO)cc1 (stereo not given) | 0 | 9 | -15 | -14 | -5 | 7
CC1CCN(Cc2nnnn2CCCC(=O)NCCc2cnn(C)c2)CC1 | 1 | 9 | -7 | -3 | -14 | 13
Cc1cc(C)c(OCCNCc2ccccc2)c(C)c1 | 20* | 7 | -10 | -1 | -8 | 23
O=C(NCCCN1CCCCC1)c1ccc2c(c1)NC(=O)c1ccccc1S2 | 1 | -21 | 43* | -6 | -12 | 10

Screening data (PubChem BioAssay)
